This is a sample that favours compounds with a hit; in the whole collection about 32% have one here.
PostGolgi yeast = growth inhibition of a yeast mutant, post-Golgi transport screen; AID 739; post-Golgi transport phenotypic cell assay; inhibition, % at 10 µM; 98,000 tested, 0.9% active;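 note: yeast cells grown in 1536-well plates; yeast grown about 18 h at 30C before absorbance read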
CYP2C9 act = CYP2C9 (human) activation | P11712 | recombinant CYP2C9, luciferin-H conversion, luminescence; stronger effect = higher value; factor 1 = untreated enzyme, 0 = blocked | activation factor at 5 µM | 96,000 tested, 1.4% active;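 active = activation factor of 2 or more for CYP2C9 at a 5 µM dose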;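 note: 0 = sulfaphenazole-blocked wells and 1 = vehicle-only wells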
Target sequence (P11712 whole entry, looked up): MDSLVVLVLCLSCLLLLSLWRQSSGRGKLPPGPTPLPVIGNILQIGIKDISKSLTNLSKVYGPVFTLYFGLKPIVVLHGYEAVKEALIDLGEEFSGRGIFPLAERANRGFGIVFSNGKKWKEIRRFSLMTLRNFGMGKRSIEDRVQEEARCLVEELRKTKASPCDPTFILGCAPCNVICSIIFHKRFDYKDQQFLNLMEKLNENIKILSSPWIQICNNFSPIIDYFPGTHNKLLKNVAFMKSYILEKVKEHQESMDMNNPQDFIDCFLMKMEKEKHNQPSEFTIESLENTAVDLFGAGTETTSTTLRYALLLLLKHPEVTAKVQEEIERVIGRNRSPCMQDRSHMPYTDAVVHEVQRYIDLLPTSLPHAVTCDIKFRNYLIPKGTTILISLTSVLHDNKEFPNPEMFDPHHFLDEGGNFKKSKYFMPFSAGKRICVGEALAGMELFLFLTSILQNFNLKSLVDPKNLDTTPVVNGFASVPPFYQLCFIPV
CYP2C19 inh = blocks human cytochrome P450 2C19; P33261; CYP2C19 Supersomes, luciferin-H EGE luminescence, 30 min; inhibition, % at 5 µM; 96,000 tested, 21% active; AID 778;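 active = CYP2C19 inhibition above a set limit at 5 µM in the primary screen, cut at about 50% in these data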;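 note: plate controls were negative control wells for no effect and 2.5 mM tranylcypromine positive control for full effect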
CYP2C9 inh = inhibitors of human CYP2C9 | P11712 | CYP2C9 Supersomes, luciferin-H conversion, luminescence | inhibition, % at 5 µM | 96,000 tested, 20% active | AID 777;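 active = blocking of liver enzyme CYP2C9 beyond about 50% at 5 µM, limit read from the data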
PostGolgi ctrl = growth of the yeast control strain, post-Golgi counter-screen | 98,000 tested, 5% active | inhibition, % at 10 µM | efflux-deficient yeast background strain, growth absorbance A615, 16 h
CYP2C19 activ = cytochrome P450 2C19 (human) activation; P33261; recombinant CYP2C19, luciferin-H EGE luminescence; stronger effect = higher value; 0 = fully inhibited enzyme, 1 = untreated enzyme; activation factor at 5 µM; 96,000 tested, under 10 active;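 active = activation factor of at least 2 at 5 µM in the primary screen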;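 note: 0 = wells with 2.5 mM tranylcypromine and 1 = vehicle-only wells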
* = called active by the depositor; . = no result shown. Cut-off read from the data, not from the text of the source, unless noted: active = inhibition above about 30%; inactive = the rest.

SMILES	PostGolgi yeast	CYP2C9 act	CYP2C19 inh	CYP2C9 inh	PostGolgi ctrl	CYP2C19 activ
CC(C(=O)O)n1nc2ccccc2n1 (configuration not stated)	10	1	-6	-4	-9	1.1
CSc1ccccc1NC(=O)c1ccncc1	-17	1	66*	0	0	0.3
O=C(CCc1ccccc1)NNC(=O)C1CCCCC1	-5	1	3	0	-6	1
CC(=O)N1CCN(c2nc(CC(C)C)c3c(c2C#N)CCC3)CC1	8	0.3	73*	73*	8	0.3
O=C(CCCOc1ccccc1)N1CCN(c2ccccc2)CC1	-3	0.2	62*	78*	17	0.4
CCOP(=O)(OCC)C(C#N)=C1SCN(c2ccc(Cl)cc2)CS1	13	0.4	32	61*	9	0.7
Cc1[nH]nc(-c2ccc(O)cc2O)c1Oc1ccccc1	-1	0	100*	99*	21	0
O=C(/C=C/c1ccc2ccccc2c1)c1ccoc1	9	0.7	58*	34	17	0.4
Cc1ccc(C(=O)NCCn2cc(SCC(=O)N3CCOCC3)c3ccccc32)cc1	6	0.8	28	22	-2	0.7
COc1cccc(N2CCN(C(=O)c3ccc(=O)oc3)CC2C)c1 (configuration not stated)	5	0.7	24	33	7	0.8
Cc1cccc(NC(=O)CCc2ccc(S(=O)(=O)NC3CCCCC3)cc2)c1	4	0.4	15	60*	-2	0.8
COC(=O)c1cc(Cl)c(NS(=O)(=O)c2ccccc2)cc1OC	-1	0.1	92*	92*	2	0.1
CCCCn1c(SCC(=O)NCc2ccco2)nc2ccc(N3CCOCC3)cc2c1=O	3	0.4	22	60*	9	0.8
CC1(C)OC(=O)N(c2cccnc2)C1(C)O (configuration not stated)	-7	1.1	-14	-13	1	1.1
Cc1cc(C)n2c(SCc3cccs3)nnc2n1	-7	1.5	38	-51	37*	0.6
CN(C(=O)c1ccc(S(=O)(=O)NC2CCCC2)cc1)C1CCCCC1	11	0.9	12	13	11	0.9
CCC(C(=O)NC1CCCC1)N(C(=O)Cn1nnc(-c2ccc(OC)c(OC)c2)n1)C1CCCCC1 (configuration not stated)	0	0.5	72*	52*	1	0.3
CNC(=O)c1ccccc1F	-1	1	-28	-2	0	1.3
Nc1c(C(=O)OCC2CCCO2)c2nc3ccccc3nc2n1C1CCCC1 (configuration not stated)	9	0.4	20	55*	48*	0.8
O=C1CCC(=O)N1c1nc2n(n1)C(c1ccccc1)C=C(c1ccc(Br)cc1)N2 (configuration not stated)	12	0.4	49	61*	2	0.5
CN1CCN(CC(=O)O)CC1	2	0.5	8	54*	-10	0.9
CC(=O)/C=N/Nc1ccccc1	21	0.4	-6	60*	8	1.1
CCOC(=O)c1c(-c2cccs2)csc1NC(=O)CSc1ncn[nH]1	-3	0.1	86*	95*	19	0.1
CCN(CC)c1ccc2c(c1)CCCN2	6	.	.	.	5	.
Cc1ccc(CCC2C3=C(CCCC3=O)OC3=C2C(=O)CCC3)cc1	-1	0.2	95*	75*	7	0
SMILES	PostGolgi yeast	CYP2C9 act	CYP2C19 inh	CYP2C9 inh	PostGolgi ctrl	CYP2C19 activ
Cc1ccc(NC(=O)/C(=C\c2ccccc2)NC(=O)/C=C/c2ccccc2)cc1	-1	0.6	0	39	6	1
CCCSCCCNC(=O)c1cc2c(s1)CS(=O)(=O)C2	1	0.9	8	14	1	0.9
CCOC(=O)C1CCCN(C(=O)c2cccs2)C1 (configuration not stated)	10	0.8	39	18	-3	0.6
COc1ccc(COc2ccsc2C(=O)Nc2ccc(Cl)cc2)cc1	15	0.4	10	59*	14	0.9
CC(C)(C)c1ccc(S(=O)(=O)NCC(=O)N2CCN(C(=O)c3ccco3)CC2)cc1	9	0.6	29	43	5	0.7
Cn1cc(S(=O)(=O)N2CCN(c3ccccc3)CC2)c(=O)n(C)c1=O	-1	0.7	41	27	-4	0.6
COCCNC(=O)c1cc(-c2ccc(Cl)c(Cl)c2)on1	0	1	-16	-4	20	1.2
CCOC(=O)c1cnc(SC)nc1Sc1cc(Cl)ccc1Cl	33*	0.8	-1	21	16	1
CCN(CC)C(=O)N1CCN(S(=O)(=O)c2ccc(C)cc2)CC1	-5	1.4	30	-38	9	0.7
CCOC(=O)c1c(C)[nH]c(C(=O)COC(=O)c2oc3ccccc3c2C)c1C	-2	1	-8	-1	-1	1.1
N/C(=N\OS(=O)(=O)c1cc(Cl)ccc1Cl)c1ccncc1	-7	0.5	38	48	1	0.6
FC(F)(F)c1cccc(Oc2cc(C(F)(F)F)nc(-c3ccccn3)n2)c1	-7	0.8	3	17	9	1
O=C1C2ON(c3ccccc3)C(c3ccncc3)C2C(=O)N1c1ccc(Br)cc1 (configuration not stated)	22	0	100*	99*	1	0
O=C(NCCc1c[nH]c2ccccc12)c1c(Cl)nc2sccn12	-1	0.9	34	8	2	0.7
COc1ccc(C(C)=O)cc1CSc1nc2ccccc2o1	-2	0.4	41	56*	17	0.6
Cc1ccccc1-c1nc(-c2cccnc2)no1	0	0.6	62*	36	15	0.4
Cc1ccc2c(CC(=O)OCn3nnc4ccccc4c3=O)coc2c1	-7	0.9	-3	11	15	1
C=CCn1c(=O)c2ccccc2n2c(SCC(=O)Nc3cc(C)on3)nnc12	-4	0.5	31	50*	17	0.7
Cc1oc(C(=O)O)cc1COc1ccc2c3c(c(=O)oc2c1)CCC3	1	1	-27	5	-2	1.3
COc1ccccc1-n1c(C)nnc1SCC(=O)Nc1cccc(C(C)=O)c1	5	0.7	25	31	8	0.7

Screening data: PubChem, several laboratories
